# Screens: PubChem BioAssay, National Center for Advancing Translational Sciences (NCATS)
# HPGD block – HPGD (human) dehydrogenase inhibition; P15428; purified HPGD, NADH fluorescence kinetic, PGE2 substrate; Potency, µM, for inactives: at the highest dose activity change, negative = inhibition, actives largely listed as inhibitors; 150,000 tested, 4.3% active; AID 894; active means well fitted inhibition curve with a large enough effect, not every such curve was filed as active; inconclusive means small, poorly fitted or top-dose-only effect, or another doubt; inactive means no such curve, though single readings can be large or run the other way; further: potency means the concentration at half of the fitted maximal effect
#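 NADH formation kinetics: reaction with 30 uM PGE2 and 1 mM NAD+ (final), 20 nM enzyme, Tris-HCl pH 8 with Tween 20, after 15 min compound preincubation at room temperature. Fluorescence change, last versus first of five reads.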
# ALDH1A1 inh – inhibitors of human aldehyde dehydrogenase 1A1. Potency, µM (highest dose often 75.3 µM), for inactives: at the top dose activity, negative = inhibition, hits mostly inhibitors. 220,000 tested, 7.3% active. Purified ALDH1A1, NADH fluorescence, propionaldehyde substrate. P00352; active means well fitted inhibition curve with a large enough effect, not every such curve was filed as active; inconclusive means small, poorly fitted or top-dose-only effect, or another doubt; inactive means no such curve, though single readings can be large or run the other way;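 further: potency means the concentration at half of the fitted maximal effect; plate controls were no enzyme wells and a reference inhibitor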
# IMPase inh – IMPase inhibition in cells; AID 901; 120,000 tested, under 10 active; CHO-M1 cells, IP1 accumulation, HTRF TR-FRET ratio; inhibition (IP1 accumulation), % at 46.1 µM; active means well fitted curve in the direction sought with a large enough effect in the signal ratio, not every such curve was filed as active; inconclusive means small, poorly fitted or top-dose-only effect, or a change in a side signal; inactive means no such curve, though single readings can be large or run the other way; the % refers to the signal ratio;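 further: cells stimulated with carbachol in lithium chloride buffer; plate controls were DMSO basal wells for no effect and reference inhibitor wells for full effect; higher means more IMPase inhibition seen as more IP1 and lower FRET ratio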
#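 Carbachol-driven Gq signalling in CHO-M1 cells (2000/well) generates IP1. Compounds that block IMPase raise IP1 and so reduce the FRET signal from Eu-anti-IP1 and d2-IP1 after a 10 min room-temperature lysis.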
# ALOX12 inhib – inhibitors of human 12-lipoxygenase (ALOX12); purified 12-hLO, xylenol orange hydroperoxide absorbance; Potency, µM (top dose mostly 57.1 µM), inactives show at the highest dose activity change, negative = inhibition, most hits filed as inhibitors; 150,000 tested, 0.12% active; P18054; further: potency means the concentration at half of the fitted maximal effect; nearly all actives have a fitted effect of over 55% in size
# Target sequence (P18054 whole entry, looked up): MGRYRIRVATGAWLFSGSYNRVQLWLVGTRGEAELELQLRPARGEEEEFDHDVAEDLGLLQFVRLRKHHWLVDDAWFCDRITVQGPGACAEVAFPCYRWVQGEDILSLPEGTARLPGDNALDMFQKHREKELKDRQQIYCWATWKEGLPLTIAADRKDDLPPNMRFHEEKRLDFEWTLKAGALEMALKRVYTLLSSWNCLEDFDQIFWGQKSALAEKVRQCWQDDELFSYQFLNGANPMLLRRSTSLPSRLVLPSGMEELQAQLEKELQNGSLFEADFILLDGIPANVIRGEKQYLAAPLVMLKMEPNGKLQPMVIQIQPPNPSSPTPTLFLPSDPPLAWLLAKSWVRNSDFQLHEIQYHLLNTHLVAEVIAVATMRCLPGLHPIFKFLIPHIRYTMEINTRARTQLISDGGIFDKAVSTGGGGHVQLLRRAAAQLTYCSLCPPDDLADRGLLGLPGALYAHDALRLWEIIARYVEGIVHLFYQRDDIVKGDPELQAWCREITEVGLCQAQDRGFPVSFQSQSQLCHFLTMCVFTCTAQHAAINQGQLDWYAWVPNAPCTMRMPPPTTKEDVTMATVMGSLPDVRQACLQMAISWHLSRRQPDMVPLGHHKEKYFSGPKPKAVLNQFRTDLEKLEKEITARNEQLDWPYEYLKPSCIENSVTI
#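 Xylenol orange chromogenic assay: hydroperoxide from 12hLO oxidises Fe(II), giving red-shifted Fe(III)-XO absorbance. Conditions: 150 nM enzyme, 40 uM arachidonic acid, 25 mM Hepes pH 7.0, 0.01% Triton X-100, 30 min, room temperature.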
# PNC inhibitor – inhibitors of perinucleolar compartment assembly | PC3M PTB-GFP, PNC prevalence imaging, 16 h; active compounds read low | activity change (PNC), negative = inhibition, % at 10 µM | 140,000 tested, 3.1% active;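 active means readout at or below -70, meaning at least 70% loss of cells showing the perinucleolar compartment, a nuclear body marking cancer cells; inconclusive means readout between -30 and a set limit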;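 further: plate controls were DMSO wells for no effect and camptothecin positive control wells for full effect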
#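 Compounds are pinned in duplicate onto adhered PC3M cells stably expressing GFP-tagged PTB and incubated 16 h at 37 C. Cells are then fixed, nuclei stained with Hoechst, and PNC-positive cells counted.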
# IMPase Li inh – membrane-permeable IMPase blocker, potentiated with lithium; CHO-M1 cells, IP1 TR-FRET (IP-One), carbachol + lithium; Potency, µM (titrated, usually from 59.4 µM), inactives show top-dose activity, negative = IMPase inhibition, actives largely listed as inhibitors; 210,000 tested, 0.35% active; AID 1457;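 further: IP1 builds up when IMPase is blocked and the TR-FRET signal falls; potency means the concentration at half of the fitted maximal effect; plate controls were basal vehicle for no effect and high inhibitor control for full effect; nearly all actives have a fitted effect of over 50% in size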
#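 Steps: plate 2000 CHO-M1 cells per well and culture 16–30 h; add compound and lithium; incubate 30 min, 37C; add d2-IP1 tracer and Eu cryptate anti-IP1 antibody in lysis buffer; read after 10 min at room temperature.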
# * = called active by the depositor; ? = inconclusive; . = not tested or not shown; [ ] = dose if it differs, or a comment. Rows were chosen to be rich in hits. Some 11% of all compounds tested hit in one or more screens of this group. Unless noted, the call rests on the fitted dose curve; in most records, active means well fitted curve in the direction sought with a large enough effect; inconclusive means small, poorly fitted or top-dose-only effect, or another doubt; inactive means no such curve, though single readings can be large; an effect the other way counts as inactive or inconclusive. Unless noted, on the % scale 0 is the no-effect control and ±100 the full control effect.
SMILES,HPGD block,ALDH1A1 inh,IMPase inh,ALOX12 inhib,PNC inhibitor,IMPase Li inh
COCC#Cc1ccc(C2NC(C(=O)O)CCC2C)cc1 (centres undefined),.,16%[13.5 µM],.,.,.,.
CC(C)(C)c1ccc(S(=O)(=O)CCc2ccccn2)cc1,-14%,7.1µM*,2,5%,?,-18%[38.3 µM]
COc1cccc(CSc2nnc(CSc3nc4nc(C)cc(C)n4n3)s2)c1,16µM*,?,7,9%,-28,50%[38.3 µM]
Cc1ccc(N=CC=C2OC(C)(C)C(C)(C)O2)cc1,-6%,?,.,-2%,4,4%
CC(=O)Nc1ccc(S(=O)(=O)Oc2ccc(C(=S)N3CCC(O)CC3)cc2)cc1,32µM*,4%,.,-3%,23,-4%
CC[n+]1c(/C=C(/C)SC)sc2ccccc21,.,?,-2,-1%,-18,.
CCc1nn2cc(C(=O)c3cc(Cl)ccc3O)cnc2c1-c1ccc(F)cc1,16µM*,-8%,-4,0%,-21,13%
CCCCNC(=O)c1cc2c(=O)n3cccc(C)c3nc2n1C,?,?,-4,1%,-20,6%[38.3 µM]
O=C(c1ccccc1)c1ccc2nc(N3CCN(c4ccc(F)cc4)CC3)c3nncn3c2c1,.,.,8,.,.,.
CC(=O)c1cccc(NS(=O)(=O)c2ccc3c(c2)oc(=O)n3C)c1,-23%,22µM*,-8,-6%,?,47%[38.3 µM]
CC(C)(C)NS(=O)(=O)c1ccc(OCC(=O)NCCC2=CCCCC2)cc1,2%,-3%,-1,2%,?,25%[38.3 µM]
COC(=O)c1ccc(NC(=O)Cn2c(=O)oc3ccccc32)cc1,.,.,5,.,.,.
CCN(C(=O)CN1C(=S)NC(C)(C)CC1C)c1ccc(C)c(C)c1 (centres undefined),.,28µM*,.,.,.,10%
COc1ccc(C)cc1N(CC(=O)Nc1cccnc1)S(=O)(=O)c1ccccc1,.,12%,.,.,.,7%
Cc1cccc(CNc2ncnc3ccc(-c4ccc(C(=O)N(C)C)cc4)cc23)c1,?,?,.,?,.,24%
CCc1cccc(CC)c1NC(=O)CSc1nc2ccc(N3C(=O)C4C5C=CC(C5)C4C3=O)cc2s1 (centres undefined),8.9µM*,?,5,6%,0,8%[38.3 µM]
Nc1nc2c(ncn2[C@@H]2O[C@H](COP(=O)(O)OP(=O)(O)O)[C@@H](O)[C@H]2O)c(=O)[nH]1,.,-7%,.,.,.,0%
CC1CCC(C(C)C)C2=C1C(C#N)(C#N)C(C#N)(C#N)C(c1ccccc1)N2 (centres undefined),-13%,10µM*,24,-28%,-8,-6%[38.3 µM]
COc1ccc(N2CCN(C(=O)CN(c3ccccc3)S(=O)(=O)c3ccc(OC)cc3)CC2)cc1,-17%,-11%,2,-6%,18,39%[38.3 µM]
N#Cc1c(-c2ccncc2)c2c([nH]c1=S)CCCC2,22µM*,?,-2,-15%,30,-7%[38.3 µM]
C=C1SC(=Nc2c(C)cc(C)cc2C)N(C(=O)c2sc3ccccc3c2Cl)C12CCCCC2,.,5%,.,.,.,.
CCCCCCn1c(-c2cccs2)n[nH]c1=S,.,?,.,.,.,3%
CN(C)c1ccnc2sc3c(SCc4ccc(Cl)cc4)ncnc3c12,16µM*,1%,-3,-3%,21,-15%
N#CCCn1cc(/C=N/O)c(-c2ccc(F)cc2)n1,-4%,19%,1,3%,9,-17%[38.3 µM]
O=C(N/N=C/c1cnc(N2CCCCC2)s1)c1ccc(Cl)cc1,.,0%,.,.,.,13%
SMILES,HPGD block,ALDH1A1 inh,IMPase inh,ALOX12 inhib,PNC inhibitor,IMPase Li inh
CCOC(=O)c1cnc2ccc(C(=O)OC)cc2c1Nc1ccc(OCc2ccccc2Cl)cc1,.,.,-6,.,.,.
Cc1ccc(-n2c(C)cc(C=C3C(=O)CC(C)(C)CC3=O)c2C)cc1,?,0.89µM*,.,-5%,10,-6%
CS(=O)(=O)Nc1ccc(Nc2c3ccccc3nc3ccccc23)cc1,-13%,6%[13.5 µM],.,-3%[11.4 µM],.,0%
CCc1c(C)sc(NC(=O)CC#N)c1C#N,?,3.5µM*,12,-12%,9,-7%[38.3 µM]
CCC1=Nc2cc(C(=O)NC3CCCC3)ccc2Sc2ccc(Br)cc21,.,.,4,.,.,.
CN=C(N)/N=C(\N)Nc1cc2ccccc2c2ccccc12,-7%,7%[13.5 µM],.,5%[11.4 µM],.,-4%
CCCOc1ccc(N2C(=O)CC(NNC(=O)c3ccc(COc4ccccc4)o3)C2=O)cc1 (centres undefined),-15%,?,4,-4%,-6,-4%
CN(C)c1nc(NS(=O)(=O)c2ccc(Cl)cc2)nc(N(C)C)n1,-2%,2%,-1,-1%,-121*,3%[38.3 µM]
Cc1cc(C)cc(NS(=O)(=O)c2c(C)nc3scc(C)n3c2=O)c1,.,.,5,.,.,.
CCc1ccc(OCC(=O)NNC(=O)c2nn(CC)c(=O)c3ccccc23)cc1,.,6%,.,.,.,-1%
CC(=O)Nc1ccc(NC(=O)CSc2nnc3c4ccccc4n(C)c3n2)cc1,.,6%,.,.,.,4%
Cc1cc(C=C2C(=O)c3ccccc3C2=O)c(C)n1-c1ccc(C(=O)O)cc1,.,5.6µM*,.,.,.,1%
Cc1nc2ncnn2c(C)c1CCC(=O)N1CCc2ccccc2C1,-6%,2.2µM*,1,-1%,4,?
CC1CCN(c2ccccc2NC(=S)NC(=O)C(C)(C)C)CC1,.,1.3µM*,.,.,.,26%
O=C(CSc1nc2ccccc2o1)N1CCN(C(=O)c2ccco2)CC1,-13%,13µM*,20,6%,-21,4%
CCCCCCCCCCCCCCC[C@@H](O)[C@H](CO)NC(C)=O,-11%,1%,.,-6%,.,-10%
COc1ccc(NC2=NCC(=O)N2c2ccccc2F)c(OC)c1,-4%,8%,3,-1%,-28,-7%[38.3 µM]
COCCNC(=O)c1ccc2c(=O)n(Cc3ccco3)c(SCC(=O)NC3CCCC3)nc2c1,-23%,7.9µM*,5,9%,64,30%[38.3 µM]
CCCCC(=O)NC(=S)NNS(=O)(=O)c1ccccc1,20µM*,8.9µM*,9,-3%,-27,3%
O=C(CSCc1ccccc1Cl)N/N=C/c1ccco1,.,25µM*,.,.,.,3%
Nc1ccccc1Sc1nc2ccccc2[nH]1,.,13µM*,.,.,.,25%
CCOC(=O)c1c(NC(=S)NC(C)=O)sc(C)c1C,-5%,2%,-8,1%,7,-1%
COC(=O)NNS(=O)(=O)c1ccc(C)cc1,-5%,-9%,.,-2%,-99*,-6%
